Peg3 prom inh: Peg3 promoter-driven luciferase inhibitors, primary screen, cell-based, HeLa, luciferase luminescence | AID 588405, 2011 | HeLa PEG-Prom luciferase reporter, overnight | inhibition, % at 20 µM | 1.7% of 360,000 active;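 active = inhibition of at least 50% at 20 µM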
HIF-2a block: HIF-2a reporter inhibitors, primary screen, luminescence, 786-0 RCC cells; AID 624352, 2012; 0.72% of 360,000 active; inhibition, % at 18.8 µM; 786-0 RCC cells HIF-2a reporter, luciferase luminescence, overnight;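 active = inhibition of the luminescence signal of 40% or more relative to plate controls, in a single-dose primary screen at 18.75 µM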
TROY NFkB inh: inhibitors of TROY-driven NF-kB signaling, primary screen, Q293 LMP1-TROYcd cells, NF-kB luciferase, uHTS | Q293 LMP1-TROYcd NF-kB luciferase reporter, 4 h | inhibition, % at 10 µM | 0.98% of 360,000 active;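 active = compounds whose plate-normalised and pattern-corrected inhibition of the luciferase reporter signal at the single screening dose is 50% or more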
KKLEB tox: cytotoxicity in KKLEB CF airway cells, primary screen, cytotoxicity control for CF NF-kB inhibitor project, cell-based, uHTS, fluorescence assay plates. KKLEB CF airway cells viability, ATPlite luminescence, overnight; active compounds read low; cells stimulated with P. aeruginosa culture filtrate. activity change (cytotoxicity), % at 5 µM. 0.36% of 360,000 active;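 active = corrected activity change at or below -50% at 5 µM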
CF NFkB inh: inhibitors of PAF-induced NF-kB signaling, primary screen, cell-based, GFP fluorescence, uHTS; KKLEB NF-kB-GFP reporter, GFP fluorescence overnight; inhibition, % at 5 µM; 0.86% of 360,000 active;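 active = at least 50% inhibition at 5 µM, scaled per plate between neutral and stimulator controls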;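 note: PAF is a Pseudomonas aeruginosa culture filtrate used as stimulus; plate controls were PAF-stimulated DMSO wells for no effect and unstimulated DMSO wells for full effect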
TWEAK Fn14 block: inhibitors of TWEAK-Fn14 signaling, primary screen, luciferase reporter cells, uHTS; TWEAK-stimulated Fn14 reporter cells, luciferase luminescence, 8 h; inhibition, % at 10 µM; 2% of 360,000 active; in the data active = inhibition above about 50%
* marks the source's active call; other numbers are inactive results; x = no result given. In the library only some 4% were active in any assay of this set; here they are far more common.

SMILES	Peg3 prom inh	HIF-2a block	TROY NFkB inh	KKLEB tox	CF NFkB inh	TWEAK Fn14 block
CN(C)c1ccc(C(=O)OCC(=O)c2ccc[nH]2)cc1	-321.3	-249.4	-58.8	-8.8	-25.2	7.7
COc1ccc(CCNC(=O)COC(=O)/C=C/c2ccc(OCC#N)c(OC)c2)cc1OC	2.6	34.0	-5.1	-1.4	16.4	-8.3
Nc1ccc(-c2nc3ccccc3s2)cn1	-295.8	-213.5	-53.5	3.9	-25.0	4.2
Cc1ccc2nc(-c3ccc(NC(=S)NCC(C)(C)CN(C)C)cc3)sc2c1	60.5*	-210.9	30.1	-20.6	16.5	23.9
Cc1ccccc1C1=NC(C(F)(F)F)(C(F)(F)F)c2c(n(C)c(=O)n(C)c2=O)N1	14.5	4.9	-4.3	-7.1	5.3	-2.5
CCOc1ccc(C2CC(=O)NC2=O)cc1 (configuration not stated)	11.6	9.6	-6.8	3.5	-16.4	17.6
COc1ccc(NC(=O)COC(=O)c2c3c(nc4ccccc24)CCCC3)cc1Cl	26.1	-69.8	53.4*	6.5	-27.6	64.7*
Cc1csc2c(N3CCN(C(=O)Nc4ccc(Cl)c(Cl)c4)CC3)ncnc12	5.8	15.8	62.8*	-9.6	-9.0	16.1
CCCCN(C(=O)c1c(-c2ccccc2)noc1C)c1c(N)n(CCC)c(=O)[nH]c1=O	0.0	-0.4	7.8	-2.8	4.6	7.4
CN1CCN(c2cc3c(c4c2[nH]c2ccccc24)C(=O)CC(C)(C)C3)CC1	107.2*	-28.8	0.7	-30.1	22.3	18.7
CC(=O)c1c(C)[nH]c(C(=O)NCc2ccccc2F)c1C	-1.7	-25.6	7.8	4.5	4.3	54.3*
Cc1ccn2c(NC3CCCCC3)c(-c3cccc(-c4cccc(Cl)c4)c3)nc2c1	55.7*	-12.7	-51.7	-8.9	18.4	-11.4
Cc1ccc(NC(=S)N(CCCN2CCCC2)Cc2cccn2Cc2ccc(Cl)cc2)cc1Cl	98.1*	-14.5	-2.6	-18.9	15.7	-27.5
C/C(=N\NC(=O)COc1ccc(C(C)(C)C)cc1)c1cc2ccccc2o1	-191.1	-190.6	-35.9	-57.7*	-3.1	-0.2
NC(c1ccccc1)c1csc(NC(=O)Nc2ccc(OC(F)(F)F)cc2)n1 (configuration not stated)	105.1*	-0.5	9.2	-7.4	21.7	8.3
CCNS(=O)(=O)c1ccc(NC(=O)Cn2nc(C(F)(F)F)cc2C)cc1	8.5	4.5	x	14.5	3.2	86.8*
Cc1ccc(/C=N/Nc2cc(C)nc(NCc3ccccc3)n2)cc1	-23.1	-36.8	17.1	-2.4	4.3	-2.0
Cc1ccc2c(C)c(C)c(=O)n(C)c2c1	-12.1	6.4	8.6	11.9	5.6	26.4
CCOC(=O)c1c(C)[nH]c(C(=O)NNC(=O)c2ccccc2)c1C	-145.0	-117.2	-25.3	13.8	-16.0	52.9*
Cc1ccc(CNC(=O)CS(=O)(=O)c2cn(CC(=O)N3CCOCC3)c3ccccc23)cc1	12.8	16.8	-20.1	7.2	-10.1	-4.4
N#C/C(=C(/O)c1ccc([N+](=O)[O-])o1)c1nc2ccccc2[nH]1	76.7*	38.7	50.0*	-28.7	94.0*	28.5
CC(=O)N1CCN(S(=O)(=O)c2cccc(C(=O)NC3CC3)c2)CC1	10.3	5.3	-13.4	-4.2	-4.8	0.6
CS(=O)(=O)Nc1ccc(S(=O)(=O)N2CCCC2)cc1	1.8	11.1	1.2	11.5	-14.2	13.3
COc1cccc(C(=O)Nc2nnc(-c3cccs3)s2)c1	-165.6	-162.7	16.2	9.0	-9.0	69.9*
Cc1ccc(/C=C/C(=O)NCCc2ccccc2)o1	-189.6	-209.2	1.0	3.3	-13.4	66.9*
SMILES	Peg3 prom inh	HIF-2a block	TROY NFkB inh	KKLEB tox	CF NFkB inh	TWEAK Fn14 block
Clc1ccc(-c2nc3n(n2)Cc2ccccc2-3)cc1	-136.0	-189.0	-34.4	-22.1	-12.4	51.7*
O=C(CCl)N1CCN(S(=O)(=O)Cc2ccccc2)CC1	30.4	-4.0	-5.6	-2.2	-10.9	22.1
CC(C)/C=C(/C(=O)c1ccc(Cl)cc1Cl)n1cncn1	3.3	18.1	1.1	-0.3	31.1	61.5*
O=C(NC(NC(=S)Nc1c(Cl)cccc1Cl)C(Cl)(Cl)Cl)c1cccc([N+](=O)[O-])c1 (configuration not stated)	51.6*	10.6	45.3	-12.2	18.7	59.9*
Cc1ccc(-c2ccc(/C=C3\C(=O)ON=C3c3ccccc3)o2)c([N+](=O)[O-])c1	96.8*	94.6*	-14.1	1.4	52.3*	27.1
O=C(c1ccccc1)c1coc2c1C(=O)c1ccccc1C2=O	-140.0	-113.7	33.4	5.3	52.5*	68.1*
CN(C)c1ccc(CNc2ccc3c(c2)ncn3C(C)(C)C)cc1	-0.8	-61.5	86.6*	-6.4	-19.7	58.4*
CNc1ncnc2c1ncn2[C@H]1CN(CCN2CCOCC2)C[C@@H](CO)O1	0.2	8.8	2.5	10.5	-6.6	10.1
O=C(CSc1ccc(-c2ccccn2)nn1)c1ccc([N+](=O)[O-])cc1	-15.2	-32.5	-18.0	10.1	-16.0	-11.5
Cc1ccc(S(=O)(=O)CC(N)=O)cc1	-4.1	5.3	-9.2	2.3	11.3	0.4
Cc1ccccc1Nc1ccc(S(=O)(=O)N2CCOCC2)cc1[N+](=O)[O-]	58.9*	13.2	12.1	4.0	-5.2	4.7
CSc1cccc(NC(=O)CCNS(=O)(=O)c2ccc3[nH]c(=O)oc3c2)c1	-0.8	3.9	-1.9	-9.8	3.4	-1.7
CCc1nc2ccc(C(=O)NCc3cccs3)cn2c1N(CC)CCOC	21.2	2.1	10.0	-4.7	6.5	-27.6
COc1ccccc1Cc1c(-c2ccc(C)cc2)nc2c(C)cc(Br)cn12	28.9	-17.7	22.8	-25.3	28.3	25.0
Cc1ccccc1C(=O)NC1CCN(C(=O)NCc2ccccc2)CC1	12.5	-0.2	-18.9	1.6	-0.2	0.9
CCCCCCc1cc2cc(-c3nnc(-c4ccccc4O)o3)c(=O)oc2cc1O	36.0	-3.6	43.2	-66.4*	-34.4	54.6*
Cc1cc(C(=O)N/N=C2\CCCC(=O)C2)c(C)n1-c1ccccc1	-51.9	-79.5	74.9*	-9.1	18.6	42.7
